Laboratory results published in publication PMC7862700, “An all-to-all approach to the identification of sequence-specific readers for epigenetic DNA modifications on cytosine”.

What was measured:
Assay in all cases: DAPPL (digital affinity profiling via proximity ligation, sequencing); 10 mM Tris-HCl pH 7.5, 50 mM NaCl, 1 mM DTT, 4% glycerol, room temperature, 30 min; GST-TFs on glutathione beads, 16-mer random dsDNA library, 0.1% formaldehyde crosslink after washing; high values mean tight binding
Details in all cases: protein: recombinant; tags: N-terminal GST; dsDNA, one strand shown
FLI1 = target: T1, FLI1 (Homo sapiens, UniProt Q01543 1-452)
T1 sequence: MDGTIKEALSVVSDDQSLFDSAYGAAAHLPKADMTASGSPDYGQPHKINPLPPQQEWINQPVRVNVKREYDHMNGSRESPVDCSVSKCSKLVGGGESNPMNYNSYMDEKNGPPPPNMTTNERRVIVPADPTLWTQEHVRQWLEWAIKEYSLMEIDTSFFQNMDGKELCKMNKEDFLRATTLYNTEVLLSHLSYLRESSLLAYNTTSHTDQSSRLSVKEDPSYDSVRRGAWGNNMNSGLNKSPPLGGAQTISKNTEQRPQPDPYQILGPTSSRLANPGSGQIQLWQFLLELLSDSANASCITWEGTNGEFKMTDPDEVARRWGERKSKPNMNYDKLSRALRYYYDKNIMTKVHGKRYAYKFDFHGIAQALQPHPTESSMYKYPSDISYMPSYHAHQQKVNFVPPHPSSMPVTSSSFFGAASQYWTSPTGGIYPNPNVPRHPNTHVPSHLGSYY
In short: (§1)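 Binding signal is defined as a hexamer's read frequency for one factor over its frequency for the tag-only sample. To obtain reads, GST-fused human transcription factors were expressed in yeast, captured on glutathione beads, barcoded with DNA and pooled with that sample. Pools met 200 nmole of a 16-mer random double-stranded DNA library in Tris/NaCl/DTT/glycerol buffer for 30 min at room temperature before washing, 0.1% formaldehyde crosslinking, proximity ligation (BsaI/T4 ligase, 1 h, 37 °C), PCR and Illumina NextSeq500 sequencing.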

ELK1 = target: T2, ELK1 (Homo sapiens, UniProt P19419 1-428)
T2 sequence: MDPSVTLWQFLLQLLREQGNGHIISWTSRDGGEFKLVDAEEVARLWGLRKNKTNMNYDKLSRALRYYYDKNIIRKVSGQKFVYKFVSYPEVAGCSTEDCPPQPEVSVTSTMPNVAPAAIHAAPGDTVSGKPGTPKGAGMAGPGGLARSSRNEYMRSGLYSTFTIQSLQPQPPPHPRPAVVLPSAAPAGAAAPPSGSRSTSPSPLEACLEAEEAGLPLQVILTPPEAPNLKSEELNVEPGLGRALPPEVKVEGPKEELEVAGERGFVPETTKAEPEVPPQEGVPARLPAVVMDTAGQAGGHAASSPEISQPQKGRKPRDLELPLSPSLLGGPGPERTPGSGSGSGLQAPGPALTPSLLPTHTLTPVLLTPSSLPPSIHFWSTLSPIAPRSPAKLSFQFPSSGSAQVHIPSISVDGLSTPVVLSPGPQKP
In short: as §1

GABPA = target: T3, GABPA (Homo sapiens, UniProt Q06546 1-454)
T3 sequence: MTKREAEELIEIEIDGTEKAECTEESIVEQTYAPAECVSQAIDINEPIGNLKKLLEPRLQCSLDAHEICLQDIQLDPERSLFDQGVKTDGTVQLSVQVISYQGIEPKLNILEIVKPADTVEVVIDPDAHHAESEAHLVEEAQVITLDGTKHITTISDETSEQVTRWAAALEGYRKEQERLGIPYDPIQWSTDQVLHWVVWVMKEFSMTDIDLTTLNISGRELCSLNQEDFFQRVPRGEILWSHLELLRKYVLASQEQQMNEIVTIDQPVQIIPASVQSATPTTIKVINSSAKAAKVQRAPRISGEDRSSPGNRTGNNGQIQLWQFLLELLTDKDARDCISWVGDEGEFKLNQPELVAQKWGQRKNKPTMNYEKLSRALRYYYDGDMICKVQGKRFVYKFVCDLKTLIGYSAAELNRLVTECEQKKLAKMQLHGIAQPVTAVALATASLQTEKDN
In short: as §1

ERG = target: T4, ERG (Homo sapiens, UniProt P11308 1-479)
T4 sequence: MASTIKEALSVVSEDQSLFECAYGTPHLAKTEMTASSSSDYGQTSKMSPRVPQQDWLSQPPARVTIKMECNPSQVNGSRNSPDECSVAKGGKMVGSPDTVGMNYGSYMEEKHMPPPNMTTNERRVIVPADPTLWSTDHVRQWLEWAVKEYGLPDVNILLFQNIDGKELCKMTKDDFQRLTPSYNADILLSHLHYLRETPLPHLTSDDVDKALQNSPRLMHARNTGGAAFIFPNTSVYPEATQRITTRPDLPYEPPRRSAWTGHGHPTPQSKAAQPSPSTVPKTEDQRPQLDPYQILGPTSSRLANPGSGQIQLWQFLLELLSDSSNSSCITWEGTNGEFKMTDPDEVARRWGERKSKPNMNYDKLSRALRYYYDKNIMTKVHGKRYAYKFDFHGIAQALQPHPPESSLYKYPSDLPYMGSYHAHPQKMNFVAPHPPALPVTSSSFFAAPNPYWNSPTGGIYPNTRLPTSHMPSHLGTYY
In short: as §1

ELF1 = ELF1 (Homo sapiens, UniProt P32519 1-619)
In short: as §1

EHF = target: T5, EHF (Homo sapiens, UniProt Q9NZC4 1-300)
T5 sequence: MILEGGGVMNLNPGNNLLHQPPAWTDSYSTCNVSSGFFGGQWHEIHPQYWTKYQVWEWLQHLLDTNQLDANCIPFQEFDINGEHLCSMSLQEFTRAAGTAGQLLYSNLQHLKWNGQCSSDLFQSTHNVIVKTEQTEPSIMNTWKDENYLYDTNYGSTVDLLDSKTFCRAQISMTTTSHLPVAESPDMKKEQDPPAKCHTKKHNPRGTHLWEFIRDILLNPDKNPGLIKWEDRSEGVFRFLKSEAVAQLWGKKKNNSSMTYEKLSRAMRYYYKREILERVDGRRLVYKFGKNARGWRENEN
In short: as §1

SPI1 = SPI1 (Homo sapiens, UniProt P17947 1-270)
In short: as §1

SPIB = SPIB (Homo sapiens, UniProt Q01892 1-262)
In short: as §1

ELK3 = target: T6, ELK3 (Homo sapiens, UniProt P41970 1-407)
T6 sequence: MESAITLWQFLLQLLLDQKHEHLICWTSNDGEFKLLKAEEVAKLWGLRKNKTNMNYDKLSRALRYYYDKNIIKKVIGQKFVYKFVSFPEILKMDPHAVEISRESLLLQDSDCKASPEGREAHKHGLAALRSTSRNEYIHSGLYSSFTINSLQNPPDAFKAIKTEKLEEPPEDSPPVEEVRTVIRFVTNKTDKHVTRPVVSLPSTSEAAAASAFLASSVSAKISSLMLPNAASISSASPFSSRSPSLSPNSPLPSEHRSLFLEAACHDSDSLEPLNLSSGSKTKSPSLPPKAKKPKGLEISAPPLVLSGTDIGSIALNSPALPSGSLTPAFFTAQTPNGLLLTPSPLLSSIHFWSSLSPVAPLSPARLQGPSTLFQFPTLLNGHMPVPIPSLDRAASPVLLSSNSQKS
In short: as §1

ETV5 = ETV5 (Homo sapiens, UniProt P41161 1-510)
In short: as §1

ELF4 = ELF4 (Homo sapiens, UniProt Q99607 1-663)
In short: as §1

ETV2 = target: T7, ETV2 (Homo sapiens, UniProt O00321 1-342)
T7 sequence: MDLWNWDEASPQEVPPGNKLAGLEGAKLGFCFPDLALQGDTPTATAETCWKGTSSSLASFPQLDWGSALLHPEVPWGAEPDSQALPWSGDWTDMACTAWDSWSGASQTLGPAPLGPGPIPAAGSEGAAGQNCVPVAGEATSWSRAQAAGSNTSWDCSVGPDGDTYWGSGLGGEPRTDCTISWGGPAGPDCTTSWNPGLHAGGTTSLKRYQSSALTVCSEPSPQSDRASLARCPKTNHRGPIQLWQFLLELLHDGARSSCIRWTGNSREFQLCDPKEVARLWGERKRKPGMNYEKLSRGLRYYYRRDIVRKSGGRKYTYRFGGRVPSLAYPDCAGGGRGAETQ
In short: as §1

ETV1 = ETV1 (Homo sapiens, UniProt P50549 1-477)
In short: as §1

ETV3L = target: T8, ETV3L (Homo sapiens, UniProt Q6ZN32 1-361)
T8 sequence: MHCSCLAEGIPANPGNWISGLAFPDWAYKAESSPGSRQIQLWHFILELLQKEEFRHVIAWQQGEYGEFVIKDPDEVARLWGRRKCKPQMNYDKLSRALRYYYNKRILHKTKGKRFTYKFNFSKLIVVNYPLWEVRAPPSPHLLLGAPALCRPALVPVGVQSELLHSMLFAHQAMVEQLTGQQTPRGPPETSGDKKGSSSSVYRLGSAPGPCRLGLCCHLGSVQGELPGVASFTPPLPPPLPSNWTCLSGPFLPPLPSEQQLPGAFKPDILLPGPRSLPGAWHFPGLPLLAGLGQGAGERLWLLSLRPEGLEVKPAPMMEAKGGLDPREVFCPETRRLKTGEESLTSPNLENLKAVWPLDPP
In short: as §1

ETS2 = target: T9, ETS2 (Homo sapiens, UniProt P15036 1-469)
T9 sequence: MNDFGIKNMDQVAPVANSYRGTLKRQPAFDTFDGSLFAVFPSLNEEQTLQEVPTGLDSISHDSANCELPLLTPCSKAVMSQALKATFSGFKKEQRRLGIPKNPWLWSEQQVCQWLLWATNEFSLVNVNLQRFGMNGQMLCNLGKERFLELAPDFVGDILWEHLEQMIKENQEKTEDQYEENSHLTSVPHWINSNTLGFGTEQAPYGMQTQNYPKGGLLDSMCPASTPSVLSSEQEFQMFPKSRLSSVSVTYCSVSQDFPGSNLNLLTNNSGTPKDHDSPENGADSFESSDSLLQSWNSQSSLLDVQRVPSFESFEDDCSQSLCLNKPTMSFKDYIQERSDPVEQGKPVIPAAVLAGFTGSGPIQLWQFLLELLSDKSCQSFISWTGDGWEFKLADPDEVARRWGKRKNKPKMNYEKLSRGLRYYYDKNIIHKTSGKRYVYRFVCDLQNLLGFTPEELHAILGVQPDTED
In short: as §1

ETV7 = target: T10, ETV7 (Homo sapiens, UniProt Q9Y603 1-341)
T10 sequence: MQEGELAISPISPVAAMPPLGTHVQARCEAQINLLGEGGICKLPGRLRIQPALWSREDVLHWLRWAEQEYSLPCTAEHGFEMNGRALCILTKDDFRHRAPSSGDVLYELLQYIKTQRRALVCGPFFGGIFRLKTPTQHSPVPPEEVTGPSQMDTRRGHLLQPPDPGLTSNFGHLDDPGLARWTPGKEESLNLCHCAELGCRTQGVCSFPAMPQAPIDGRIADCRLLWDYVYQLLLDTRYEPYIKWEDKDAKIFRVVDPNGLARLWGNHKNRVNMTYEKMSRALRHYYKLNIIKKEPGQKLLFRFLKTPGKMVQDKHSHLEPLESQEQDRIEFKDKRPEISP
In short: as §1

ETV3 = target: T11, ETV3 (Homo sapiens, UniProt P41162-2 1-143)
T11 sequence: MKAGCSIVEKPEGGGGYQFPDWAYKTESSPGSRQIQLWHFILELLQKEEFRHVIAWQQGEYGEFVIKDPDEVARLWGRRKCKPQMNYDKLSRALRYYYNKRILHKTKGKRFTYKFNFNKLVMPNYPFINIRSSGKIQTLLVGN
In short: as §1

ETV6 = ETV6 (Homo sapiens, UniProt P41212 1-452)
In short: as §1

Chain of SPIB (Q01892 whole entry): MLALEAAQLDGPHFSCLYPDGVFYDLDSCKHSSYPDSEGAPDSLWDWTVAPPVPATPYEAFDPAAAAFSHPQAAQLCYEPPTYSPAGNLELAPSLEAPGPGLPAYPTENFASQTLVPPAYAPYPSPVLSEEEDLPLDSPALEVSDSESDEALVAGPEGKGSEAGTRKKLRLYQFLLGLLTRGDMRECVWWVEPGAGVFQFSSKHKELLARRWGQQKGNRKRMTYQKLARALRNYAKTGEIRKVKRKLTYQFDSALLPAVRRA
Chain of ETV5 (P41161 whole entry): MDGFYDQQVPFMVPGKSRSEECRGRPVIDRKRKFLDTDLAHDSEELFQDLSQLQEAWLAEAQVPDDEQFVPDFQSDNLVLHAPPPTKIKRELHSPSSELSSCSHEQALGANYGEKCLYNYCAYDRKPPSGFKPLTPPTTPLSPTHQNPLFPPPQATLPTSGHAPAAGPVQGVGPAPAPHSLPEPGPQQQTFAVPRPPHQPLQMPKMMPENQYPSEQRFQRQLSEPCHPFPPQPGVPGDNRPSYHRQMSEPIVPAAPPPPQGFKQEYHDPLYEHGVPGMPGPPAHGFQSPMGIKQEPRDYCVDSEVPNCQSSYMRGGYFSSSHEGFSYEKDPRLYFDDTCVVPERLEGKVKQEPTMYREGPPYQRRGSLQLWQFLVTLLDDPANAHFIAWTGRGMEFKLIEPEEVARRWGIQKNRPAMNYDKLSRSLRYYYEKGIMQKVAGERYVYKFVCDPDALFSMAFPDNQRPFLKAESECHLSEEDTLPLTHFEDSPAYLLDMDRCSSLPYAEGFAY
Chain of ELF1 (P32519 whole entry): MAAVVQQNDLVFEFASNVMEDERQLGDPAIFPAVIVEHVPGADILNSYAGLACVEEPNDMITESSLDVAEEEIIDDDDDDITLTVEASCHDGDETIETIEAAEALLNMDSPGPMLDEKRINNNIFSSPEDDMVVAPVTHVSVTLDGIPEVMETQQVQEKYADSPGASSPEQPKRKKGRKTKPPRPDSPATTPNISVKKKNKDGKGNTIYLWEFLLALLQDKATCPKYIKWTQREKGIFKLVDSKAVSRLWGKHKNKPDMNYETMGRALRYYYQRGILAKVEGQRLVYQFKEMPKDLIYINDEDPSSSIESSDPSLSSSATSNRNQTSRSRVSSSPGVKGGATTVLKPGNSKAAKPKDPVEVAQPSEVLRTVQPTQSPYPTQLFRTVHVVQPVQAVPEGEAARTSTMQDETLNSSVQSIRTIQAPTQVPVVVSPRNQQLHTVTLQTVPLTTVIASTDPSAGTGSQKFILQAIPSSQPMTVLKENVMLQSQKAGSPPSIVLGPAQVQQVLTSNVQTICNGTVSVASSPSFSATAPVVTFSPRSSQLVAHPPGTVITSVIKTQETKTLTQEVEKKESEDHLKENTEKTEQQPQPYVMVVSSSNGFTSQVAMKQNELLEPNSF
Chain of ETV6 (P41212 whole entry): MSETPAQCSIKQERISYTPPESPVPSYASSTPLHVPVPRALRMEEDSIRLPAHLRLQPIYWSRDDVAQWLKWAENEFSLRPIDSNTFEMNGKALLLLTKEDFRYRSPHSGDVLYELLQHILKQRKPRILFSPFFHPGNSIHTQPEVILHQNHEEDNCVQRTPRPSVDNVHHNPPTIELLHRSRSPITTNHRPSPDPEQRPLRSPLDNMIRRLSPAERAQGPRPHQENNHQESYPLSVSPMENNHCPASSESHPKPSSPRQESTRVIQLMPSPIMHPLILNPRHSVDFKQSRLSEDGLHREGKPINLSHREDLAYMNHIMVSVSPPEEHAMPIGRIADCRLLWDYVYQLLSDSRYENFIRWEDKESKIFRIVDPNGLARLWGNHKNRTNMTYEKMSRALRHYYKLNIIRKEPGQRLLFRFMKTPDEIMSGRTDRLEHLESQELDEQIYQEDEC
Chain of ETV1 (P50549 whole entry): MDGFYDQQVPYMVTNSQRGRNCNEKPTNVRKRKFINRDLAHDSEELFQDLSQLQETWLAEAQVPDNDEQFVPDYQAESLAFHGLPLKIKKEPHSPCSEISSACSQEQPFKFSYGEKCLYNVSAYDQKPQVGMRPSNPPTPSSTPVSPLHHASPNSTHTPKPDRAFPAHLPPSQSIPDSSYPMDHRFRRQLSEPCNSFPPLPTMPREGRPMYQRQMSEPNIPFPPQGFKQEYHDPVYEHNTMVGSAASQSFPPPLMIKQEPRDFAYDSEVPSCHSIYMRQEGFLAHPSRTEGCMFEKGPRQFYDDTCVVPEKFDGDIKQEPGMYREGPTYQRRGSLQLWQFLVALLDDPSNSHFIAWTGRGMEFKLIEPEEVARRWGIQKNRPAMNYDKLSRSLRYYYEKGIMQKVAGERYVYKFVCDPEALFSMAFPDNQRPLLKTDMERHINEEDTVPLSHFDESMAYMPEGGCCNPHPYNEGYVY
Chain of ELF4 (Q99607 whole entry): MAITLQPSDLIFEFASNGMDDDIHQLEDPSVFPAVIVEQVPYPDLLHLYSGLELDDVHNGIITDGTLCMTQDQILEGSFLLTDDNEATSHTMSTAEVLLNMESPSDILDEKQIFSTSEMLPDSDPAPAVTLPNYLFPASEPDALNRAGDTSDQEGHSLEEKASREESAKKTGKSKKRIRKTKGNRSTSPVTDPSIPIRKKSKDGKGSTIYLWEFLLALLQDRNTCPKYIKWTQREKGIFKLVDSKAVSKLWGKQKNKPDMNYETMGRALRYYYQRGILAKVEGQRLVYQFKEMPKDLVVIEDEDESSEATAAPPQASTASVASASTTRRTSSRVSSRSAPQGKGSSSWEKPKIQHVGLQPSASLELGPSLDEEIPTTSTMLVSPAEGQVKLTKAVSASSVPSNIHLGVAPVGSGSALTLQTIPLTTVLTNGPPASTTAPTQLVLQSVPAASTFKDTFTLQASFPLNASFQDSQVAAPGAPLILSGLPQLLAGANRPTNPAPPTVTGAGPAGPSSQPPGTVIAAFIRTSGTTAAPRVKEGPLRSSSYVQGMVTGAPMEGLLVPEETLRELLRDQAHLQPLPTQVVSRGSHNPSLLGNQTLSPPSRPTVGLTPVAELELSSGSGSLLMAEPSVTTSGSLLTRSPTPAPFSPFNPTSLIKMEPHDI

With CTGGGC the binding signal (FLI1) was 1.15 fold enrichment (6-mer frequency, TF over GST control), the binding signal (ELK1) was 1.08 fold enrichment (6-mer frequency, TF over GST control) and the binding signal (GABPA) was 1.09 fold enrichment (6-mer frequency, TF over GST control). The binding signal (ERG) was 1.04 fold enrichment (6-mer frequency, TF over GST control), the binding signal (ELF1) was 1.24 fold enrichment (6-mer frequency, TF over GST control) and the binding signal (EHF) was 1.01 fold enrichment (6-mer frequency, TF over GST control). For the same sequence, the binding signal (SPI1) was 1.05 fold enrichment (6-mer frequency, TF over GST control), the binding signal (SPIB) was 1.03 fold enrichment (6-mer frequency, TF over GST control) and the binding signal (ELK3) was 1.02 fold enrichment (6-mer frequency, TF over GST control). For the same sequence, the binding signal (ETV5) was 1.04 fold enrichment (6-mer frequency, TF over GST control), the binding signal (ELF4) was 1.07 fold enrichment (6-mer frequency, TF over GST control) and the binding signal (ETV2) was 1.13 fold enrichment (6-mer frequency, TF over GST control). The binding signal (ETV1) was 1 fold enrichment (6-mer frequency, TF over GST control), the binding signal (ETV3L) was 1.12 fold enrichment (6-mer frequency, TF over GST control) and the binding signal (ETS2) was 1.03 fold enrichment (6-mer frequency, TF over GST control). The binding signal (ETV7) was 1.24 fold enrichment (6-mer frequency, TF over GST control), the binding signal (ETV3) was 1.03 fold enrichment (6-mer frequency, TF over GST control) and the binding signal (ETV6) was 1.03 fold enrichment (6-mer frequency, TF over GST control).
